Inhibition data for 63 compounds are collected here from PubChem BioAssay AID1376 (SRMLSC, 2008).

Each structure is given as a SMILES string. Screen size: about 220,000 compounds; about 530 (0.24%) were called active. The entries come from a sample that favours actives as a whole. Potency and affinity values are given separately. A number with no mark means an inactive call. No stated cut-off is given here; in the data, active means inhibition above about 13%; inconclusive means no clear call, values can overlap the other calls; inactive means below that.

Sequence of Bifunctional protein GlmU (Mycobacterium tuberculosis (strain ATCC 25618 / H37Rv)) (P9WMN3 whole entry, looked up): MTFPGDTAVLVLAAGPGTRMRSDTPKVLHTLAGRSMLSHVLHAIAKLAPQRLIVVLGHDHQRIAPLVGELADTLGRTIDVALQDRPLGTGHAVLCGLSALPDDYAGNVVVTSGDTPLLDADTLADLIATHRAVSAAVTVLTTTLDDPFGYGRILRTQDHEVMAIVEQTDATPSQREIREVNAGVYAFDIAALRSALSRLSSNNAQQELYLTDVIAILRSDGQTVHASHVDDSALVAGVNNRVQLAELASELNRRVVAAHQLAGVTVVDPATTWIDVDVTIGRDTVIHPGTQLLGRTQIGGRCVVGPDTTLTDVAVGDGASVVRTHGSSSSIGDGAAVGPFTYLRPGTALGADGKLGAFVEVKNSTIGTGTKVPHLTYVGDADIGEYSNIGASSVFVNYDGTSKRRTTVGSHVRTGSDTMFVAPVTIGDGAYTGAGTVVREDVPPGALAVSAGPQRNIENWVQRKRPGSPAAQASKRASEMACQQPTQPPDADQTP

The test addresses Bifunctional protein GlmU (Mycobacterium tuberculosis (strain ATCC 25618 / H37Rv)) (UniProt P9WMN3). Put plainly: inhibition of mycobacterial GlmU enzyme – biochemical, glucosamine-1-phosphate acetyltransferase (AID 1376).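 Further: 0% = complete reaction with vehicle and 100% = reaction without substrate.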 The following applies: M. tuberculosis GlmU acetyltransferase enzyme assay; stronger effect = higher value;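 tested at 30 µM in the primary screen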.
The term inhibition denotes the relative decrease from the control value, in per cent. Take `O=C(CSc1nnc(-c2cccs2)n1-c1ccccc1)NCc1ccc2c(c1)OCO2`: the inhibition was 4.61%.
The result for `Cc1cc(NC(=O)CSc2nc(-c3ccccc3)c(C#N)c(=O)[nH]2)no1` reads 8.24%; that for `CC1CC(C)(C)NC(=S)N1CCCC(=O)Nc1ccc2c(c1)OCCO2` (stereo not drawn), -3.18%.
The result for `O=C1C2C3C=CC(C3)C2C(=O)N1CCCCCCN1C(=O)C2C3C=CC(C3)C2C1=O` (stereo not drawn) reads -4.36%.
The result for `CCOC(=O)c1nc(NCc2ccccc2C)c2ccccc2n1` reads -3.26%.
On to `Nc1ccc2nc3c(=O)n(C4CCCCC4)c(=O)[nH]c3nc2c1`, for which the inhibition is -0.52%.
The result for `C=CCn1c(C(CC(C)C)CC(C)O)n[nH]c1=S` (stereo not drawn) reads -0.56%.
The result for `Cc1ccc(S(=O)(=O)Nn2c(O)c(C=C3N=c4ccccc4=N3)sc2=S)cc1` reads 0.22%; that for `O=C1NC(=O)N(c2ccc3c(c2)OCO3)C(=O)/C1=C\c1ccc(-c2ccccc2C(=O)O)o1`, 9.19%.
The result for `CC(OC(=O)c1ccco1)C(=O)NC1CCCCC1` (stereo not drawn) reads -0.47%; that for `COc1ccc(NS(=O)(=O)c2cccc(C(=O)NNC(=O)NCCCl)c2)cc1`, -0.61%.
As for `CCOC(=O)CSC1=C(C#N)C(c2ccccc2OCC)C(C(=O)OCC)C(=O)N1` (stereo not drawn), the inhibition is 13.2% (active).
Then `COc1ccc(C(=O)N2CCOCC2)cc1Br`, with -2.45%; and `CCN(CCNC(=O)Cn1cc2c(n1)CCCC2)c1ccccc1`, with -0.86%; and `O=C(N/N=C/c1ccc(-c2ccc([N+](=O)[O-])cc2)o1)c1cccnc1`, with 7.58%.
Then `COc1ccc(C(=O)CSc2n[nH]c(-c3ccco3)n2)cc1`, with 4.52%; and `c1cncc(-c2nnc3n2CCC3)c1`, with -0.26%.
Then `Cc1ccc(-n2c(-c3ccccc3)cc(/C=N/NC(=O)CC#N)c2-c2ccccc2)cc1`, with -1.01%.
On to `COc1ccc(-c2ccc(-c3noc(-c4ccco4)n3)c(OC)n2)cc1`, for which the inhibition is 1.18%.
Then `CCC(=O)N/C(=N/c1nc(C)cc(C)n1)Nc1ccc(OC)cc1`, with 7.87%; and `N#Cc1c(Nc2ccccc2)s[nH]c1=O`, with 14.2% (active).
The result for `O=C(/C=C/c1ccco1)c1ccc(NC(=O)C23CC4CC(CC(C4)C2)C3)cc1` reads -0.76%.
The result for `Cn1c(=N)n(CC(=O)c2ccccc2)c2ccccc21` reads 3.23%; that for `CCOC(=O)CSc1nc2sc(C)c(C)c2c(=O)n1C`, 3.47%; that for `CC(C(=O)N=c1sc2ccccc2n1C)N1C(=O)C2CC=CCC2C1=O` (stereo not drawn), 13.6% (active).
Regarding `Cn1c(SCc2ccccc2)nnc1-c1cnccn1`, the inhibition was -1.68%.
Then `CC(=O)NNC(=O)c1cc2c3ccccc3n(C)c2s1`, with 2.59%; and `N#C/C(=C\c1ccco1)c1nc2ccccc2s1`, with 7.35%.
Then `CC(C)=CC(=O)NCc1c(Cl)cccc1-n1cccc1`, with 23.8% (active).
On to `CCOC(=O)N1CCC(NC(=O)c2cccn3c(=O)c4cc(Br)ccc4nc23)CC1`, for which the inhibition is 3.26%.
The result for `CC1(C)CC(=O)C(C=Nc2ccc(Cl)cn2)=C(O)C1` reads 13.9% (active); that for `CCC(=O)Nc1cccc(C2=NOC3(C2)C[C@@H](C(N)=O)N(C(=O)C(c2ccccc2)c2ccccc2)C3)c1` (stereo partly drawn), 7.01%; that for `CCCNC(=O)c1ccc(Cn2cc(C(F)(F)F)ccc2=O)cc1`, 0.72%.
The result for `CN(C)c1ccc(/C=C2/C(=O)NC(=O)N(Cc3ccco3)C2=O)cc1` reads -4.04%.
Then `CN1CCN(C(=O)C2=C[C@@H](C3CCCCC3)C[C@@H](OCc3ccc(CO)cc3)O2)CC1`, with 0.67%; and `Cc1ccc(NC(=O)CN2C(=O)N/C(=C/c3ccc(N4CCOCC4)cc3)C2=O)cc1`, with -5.18%; and `Cc1ccc2c(C(=O)CN3CCOCC3)c(C)[nH]c2c1`, with 2.67%.
For `S=c1nc(C2CCCCC2)[nH]c2ccccc12`, the inhibition is -2.69%.
The result for `Cc1cc(C)c(NC(=O)COC(=O)c2cccc3c2C(=O)c2ccccc2C3=O)c(C)c1` reads 3.23%; that for `COc1cccc2sc(NNC(=O)C3COc4ccccc4O3)nc12` (stereo not drawn), 6.49%.
Then `CCOC(=O)C1=C(NC#N)OC(C)=C(C)C1c1ccc(O)cc1` (stereo not drawn), with -6.11%; and `NC(=O)c1ccc(-n2nnnc2Oc2ccc(Br)cc2)cc1`, with -0.77%.
The result for `CCC(C)C1NC(=S)N(C2CCCCC2)C1=O` (stereo not drawn) reads 15.5% (active); that for `CCOC(=O)C1(C)C=C(Nc2ccc(O)cc2)C(=O)N1c1ccc(O)cc1` (stereo not drawn), 9.21%; that for `COc1cc(C(=S)N2CCCC2)cc(Cl)c1OCC(=O)Nc1ccc(C)cc1C`, -4.86%.
On to `Clc1ccc(N=c2ssnc2Cl)cc1`, for which the inhibition was 19.9% (active).
The result for `O=C1/C(=C/c2cccs2)SC(=S)N1NS(=O)(=O)c1ccccc1` reads 11.6%.
Then `Cc1ccc2c(c1Cl)NC(C(=O)O)C1CC(Sc3ccccc3[N+](=O)[O-])C(Cl)C21` (stereo not drawn), with 4.86%; and `CC(OC(=O)c1cccs1)C(=O)NCc1cccs1` (stereo not drawn), with -4.58%; and `Clc1ccc(-c2nnc(CSc3nnc(-c4cccs4)n3Cc3ccccc3)o2)cc1`, with -1.83%.
Then `CC1(C)CC(=O)C(/C=N/c2ccccn2)=C(O)C1`, with 0.36%; and `O=C1CSC(=S)N1/N=C/c1ccc(O)c([N+](=O)[O-])c1`, with 55.6% (active); and `COc1ccc(/C=N/c2c(-c3ccc(OC)cc3)nc3n2CCS3)cc1`, with -0.71%.
Regarding `C/C(=N\NC(=O)c1nn(C)c(C)c1Br)c1cccc(NC(=O)c2ccc(F)cc2)c1`, the inhibition was -3.49%.
Then `COc1ccc(OCc2cccc(C(=O)O)c2)cc1`, with -3.31%.
Then `CCOc1ccccc1CNc1ccc(O)cc1`, with 12.9% (active).
Then `CSc1ccc(/C=N/Nc2cccc(C(=O)O)c2)cc1`, with 35.4% (active).
For the compound `O=c1cc(O)c2c(=O)n(-c3ccccc3)c3c(c2o1)CCCCC3`, the inhibition is 13% (active).
The result for `Cc1ccnc(SCc2cn3c(C)cc(C)nc3n2)n1` reads -0.65%; that for `CC1CN=C(NCCc2ccccc2)S1` (stereo not drawn), -5.97%.
Then `Cc1ccccc1OCC(O)Cn1c(Br)nc2c1c(=O)[nH]c(=O)n2C` (stereo not drawn), with 1.77%; and `Cc1ccc2c(C(=O)CN3CCCC3)c(C)[nH]c2c1`, with -5.2%.
The result for `O=C(O)c1cccc(-n2cccc2/C=C2/NC(=O)N(c3ccc(Cl)cc3)C2=O)c1` reads 68.6% (active).
